# Values joined by “and” are separate entries in the source; they are usually repeats but may differ in a detail not shown here. Equal entries are not always repeated. Inconclusive results are not listed. Where a call stands in place of a potency, no number is given. Values without a mark were called inactive. Active and inactive are the calls of the source. Calls follow the shape of the dose curve; as a rule, active = well fitted curve in the direction sought with a large enough effect in the repeat runs; inconclusive = weak or mixed curves; inactive = no such curve, though single readings can be large; an effect the other way counts as inactive or inconclusive.
# Tests used:
# [1] = target: Cytochrome P450 2C9 (Homo sapiens) (UniProt P11712); assay: Cytochrome P450 Family 2 Subfamily C Member 9 (CYP2C9) small molecule antagonists: luciferase reporter qHTS assay (AID 1671198); as to activity change, negative = inhibition: series mostly up to about 120 µM
# Summary of the method: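 CYP2C9 activity was measured with a P450-Glo proluciferin substrate. Enzyme–substrate mix was held with compound for 10 min at room temperature, then NADPH regeneration solution was added for 1 h at 37C. Luciferin product was read as luminescence.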
# [2] = target: Cytochrome P450 1A2 (Homo sapiens) (UniProt P05177); assay: Cytochrome P450 Family 1 Subfamily A Member 2 (CYP1A2) small molecule antagonists: luciferase reporter qHTS assay (AID 1671199); as to activity change, negative = inhibition: series mostly up to about 120 µM
# Summary of the method: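 Read-out is luminescence from luciferin detection reagent (20 min) proportional to CYP1A2 activity; compounds in DMSO preincubated 10 min with enzyme and proluciferin substrate, then NADPH regeneration solution, 1 h, room temperature.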
# [3] = target: Voltage-gated inwardly rectifying potassium channel KCNH2 (Homo sapiens) (UniProt Q12809); assay: Human Ether-a-go-go-Related Gene (hERG) channel small molecule antagonists: fluorescence cell-based qHTS assay (AID 1671200);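 as to activity change, negative = inhibition: hERG-expressing U2OS cells given a thallium stimulus after FluxOR II dye loading; series mostly up to about 77 µM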
# Summary of the method: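 Channel function was assessed by thallium flux. Cells seeded the previous day and kept at 37 C took up FluxOR II dye over 1 h in the dark at room temperature, then sat another 10 min before stimulation.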
# [4] = target: Cytochrome P450 3A4 (Homo sapiens) (UniProt P08684); assay: Cytochrome P450 Family 3 Subfamily A Member 4 (CYP3A4) small molecule antagonists: luciferase reporter qHTS assay (AID 1671201); as to activity change, negative = inhibition: series mostly up to about 120 µM
# Summary of the method: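 Compounds in DMSO were pin-transferred onto CYP3A4 enzyme-substrate mix and held 10 min at room temperature. NADPH regenerating solution started the reaction for 1 h; luciferin detection reagent stopped it, and luminescence was read after 20 min.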
# Also: nearly all actives have a fitted effect of over 50% in size.
# Potency is read from the fitted curve at half-maximal effect.
# Sequence of Cytochrome P450 2C9 (Homo sapiens) (P11712 whole entry, looked up): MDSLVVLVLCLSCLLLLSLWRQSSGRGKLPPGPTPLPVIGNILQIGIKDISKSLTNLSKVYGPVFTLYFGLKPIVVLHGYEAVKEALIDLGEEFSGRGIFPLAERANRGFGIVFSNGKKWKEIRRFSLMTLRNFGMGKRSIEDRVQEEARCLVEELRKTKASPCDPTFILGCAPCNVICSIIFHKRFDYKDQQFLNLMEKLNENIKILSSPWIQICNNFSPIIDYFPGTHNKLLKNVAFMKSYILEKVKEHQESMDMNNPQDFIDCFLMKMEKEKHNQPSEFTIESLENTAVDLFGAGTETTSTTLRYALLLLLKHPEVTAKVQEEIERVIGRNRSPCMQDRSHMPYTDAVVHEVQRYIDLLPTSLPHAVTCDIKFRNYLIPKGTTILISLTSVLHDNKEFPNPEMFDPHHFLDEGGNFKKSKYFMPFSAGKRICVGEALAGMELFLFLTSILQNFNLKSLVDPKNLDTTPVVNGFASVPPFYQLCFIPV
# Sequence of Cytochrome P450 1A2 (Homo sapiens) (P05177 whole entry, looked up): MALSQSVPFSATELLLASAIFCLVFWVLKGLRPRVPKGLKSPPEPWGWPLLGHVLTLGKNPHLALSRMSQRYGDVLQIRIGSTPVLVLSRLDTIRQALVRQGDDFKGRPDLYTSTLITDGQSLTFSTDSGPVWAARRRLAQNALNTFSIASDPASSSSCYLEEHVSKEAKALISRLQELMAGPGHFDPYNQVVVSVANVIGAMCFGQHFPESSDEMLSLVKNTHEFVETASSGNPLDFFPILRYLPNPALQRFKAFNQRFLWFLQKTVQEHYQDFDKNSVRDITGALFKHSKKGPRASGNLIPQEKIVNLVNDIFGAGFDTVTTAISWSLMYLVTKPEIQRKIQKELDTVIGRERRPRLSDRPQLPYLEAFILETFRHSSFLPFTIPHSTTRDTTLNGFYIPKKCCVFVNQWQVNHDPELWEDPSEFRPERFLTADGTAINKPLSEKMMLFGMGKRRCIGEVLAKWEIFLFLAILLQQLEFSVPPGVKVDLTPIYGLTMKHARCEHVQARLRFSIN
# Sequence of Voltage-gated inwardly rectifying potassium channel KCNH2 (Homo sapiens) (Q12809 whole entry, looked up): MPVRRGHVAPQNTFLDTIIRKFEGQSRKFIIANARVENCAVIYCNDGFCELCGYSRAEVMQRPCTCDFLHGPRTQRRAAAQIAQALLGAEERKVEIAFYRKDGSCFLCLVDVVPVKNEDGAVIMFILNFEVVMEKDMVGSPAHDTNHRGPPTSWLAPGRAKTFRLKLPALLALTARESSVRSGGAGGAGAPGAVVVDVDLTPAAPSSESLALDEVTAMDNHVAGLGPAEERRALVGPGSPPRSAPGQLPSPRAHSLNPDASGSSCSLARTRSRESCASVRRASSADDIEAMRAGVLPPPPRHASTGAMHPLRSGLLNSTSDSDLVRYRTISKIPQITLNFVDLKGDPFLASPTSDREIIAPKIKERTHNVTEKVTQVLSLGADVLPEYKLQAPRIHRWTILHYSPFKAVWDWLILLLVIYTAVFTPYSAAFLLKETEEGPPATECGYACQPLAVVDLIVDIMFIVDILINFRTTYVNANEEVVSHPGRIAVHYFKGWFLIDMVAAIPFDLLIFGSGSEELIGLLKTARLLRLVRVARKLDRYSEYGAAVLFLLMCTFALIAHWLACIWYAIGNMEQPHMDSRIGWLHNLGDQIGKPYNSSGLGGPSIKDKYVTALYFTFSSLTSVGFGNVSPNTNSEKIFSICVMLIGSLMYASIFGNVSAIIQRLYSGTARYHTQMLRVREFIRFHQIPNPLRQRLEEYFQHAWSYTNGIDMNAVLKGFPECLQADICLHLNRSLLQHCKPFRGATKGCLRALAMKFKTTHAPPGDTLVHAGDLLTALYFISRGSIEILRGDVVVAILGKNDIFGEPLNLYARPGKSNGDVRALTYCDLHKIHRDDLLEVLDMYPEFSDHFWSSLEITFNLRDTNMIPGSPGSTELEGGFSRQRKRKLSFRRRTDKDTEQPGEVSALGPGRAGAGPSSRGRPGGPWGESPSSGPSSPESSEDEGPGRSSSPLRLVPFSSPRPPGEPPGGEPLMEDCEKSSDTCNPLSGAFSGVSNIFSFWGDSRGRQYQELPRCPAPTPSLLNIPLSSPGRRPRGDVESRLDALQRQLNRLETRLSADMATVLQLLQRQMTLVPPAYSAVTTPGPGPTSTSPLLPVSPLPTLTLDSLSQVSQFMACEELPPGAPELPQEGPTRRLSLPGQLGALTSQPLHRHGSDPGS
# Sequence of Cytochrome P450 3A4 (Homo sapiens) (P08684 whole entry, looked up): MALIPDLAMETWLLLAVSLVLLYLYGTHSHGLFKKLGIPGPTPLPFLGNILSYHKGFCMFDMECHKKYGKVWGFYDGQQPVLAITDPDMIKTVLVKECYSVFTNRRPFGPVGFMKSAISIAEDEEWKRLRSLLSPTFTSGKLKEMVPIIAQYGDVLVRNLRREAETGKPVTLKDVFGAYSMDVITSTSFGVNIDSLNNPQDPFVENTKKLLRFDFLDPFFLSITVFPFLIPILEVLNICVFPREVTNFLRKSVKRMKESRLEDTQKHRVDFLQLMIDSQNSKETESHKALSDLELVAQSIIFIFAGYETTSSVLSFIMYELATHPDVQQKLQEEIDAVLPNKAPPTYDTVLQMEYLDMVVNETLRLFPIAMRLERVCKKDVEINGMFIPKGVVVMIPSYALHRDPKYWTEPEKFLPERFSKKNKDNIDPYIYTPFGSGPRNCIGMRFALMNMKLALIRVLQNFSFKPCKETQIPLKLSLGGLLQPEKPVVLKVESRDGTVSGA
SMILES,Potency [1],Potency [2],Potency [3],Potency [4],"activity change, negative = inhibition [1]","activity change, negative = inhibition [2]","activity change, negative = inhibition [3]","activity change, negative = inhibition [4]"
CC[N+](CC)(CC)CCOc1ccc(/C=C/c2ccccc2)cc1,inactive,inactive,8.49 µM (active),inactive,,,,
O=C(c1ccc(O)c(O)c1)c1ccc(O)cc1O,inactive,31.7 µM (active),inactive,5.63 µM (active),,,,
Nc1ccc(C(=O)O)c(O)c1,inactive,inactive,inactive,inactive,,,,
CCC(=O)OC(=O)CC,inactive,inactive,inactive,inactive,,,,
O=C(O)c1cc(-c2ccc(F)cc2F)ccc1O,24.5 µM (active),inactive,inactive,inactive,,,,
CN(C)Cc1ccccc1O,inactive,inactive,inactive,inactive,,,,
CCc1ccc(Br)cc1,inactive,inactive,inactive,inactive,,,,
Nc1ccc(NCCO)c([N+](=O)[O-])c1,35.6 µM (active),31.7 µM (active),inactive,25.2 µM (active),,,,
C[C@H]1NCc2cc(-c3ccc4c(=O)c(C(=O)O)cn(C5CC5)c4c3OC(F)F)ccc21,,,,,0.717% [at 23.6 µM],13.9% [at 23.6 µM],-3.88% [at 15.8 µM],10.5% [at 23.6 µM]
C/C=C/C=C/COC(=O)C(C)C,63.3 µM (active),35.6 µM (active),inactive,28.3 µM (active),,,,
O=c1[nH]c(=O)n([C@H]2C[C@H](O)[C@@H](CO)O2)cc1F,inactive,inactive,inactive,inactive,,,,
COc1ccc(-c2coc3cc(O)ccc3c2=O)cc1,0.252 µM (active),12.6 µM (active),inactive,inactive,,,,
Cl[Si](Cl)(c1ccccc1)c1ccccc1,23 µM (active),64.8 µM (active),inactive,5.14 µM (active),,,,
O=C(/C=C/c1ccc(O)c(O)c1)O[C@@H](C(=O)O)[C@@H](OC(=O)/C=C/c1ccc(O)c(O)c1)C(=O)O,inactive,inactive,inactive,inactive,,,,
CCCCC/C=C\C/C=C\CCCCCCCC(=O)O,35 µM (active) and 31.7 µM (active),inactive,inactive,39.9 µM (active),,,,
Cc1cc(C)c(/C=C2\C(=O)Nc3ccccc32)[nH]1,11 µM (active),1.44 µM (active),inactive,inactive,,,,
CC1(C)CCC[C@]2(C)[C@H]3CCO[C@]3(C)CC[C@@H]12,inactive,inactive,inactive,inactive,,,,
CC(CO)Oc1ccccc1 (stereo unspecified),inactive,inactive,inactive,inactive,,,,
CC(=O)c1ccc(C(C)=O)cc1,inactive,28.9 µM (active),inactive,inactive,,,,
